Source: PubChem BioAssay (National Center for Advancing Translational Sciences (NCATS))
TDP43 rescue: qHTS of TDP-43 Inhibitors; AID 652104, 2013; Potency, µM (doses to about 46.1 µM), usual class: activators; TDP-43 expressing yeast growth rescue, BacTiter-Glo, 24 h; hit rate 1.8% among 410,000; further: nearly all actives have a fitted effect of over 50% in size
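Cell-based yeast growth screen: TDP-43 expression induced in galactose, inoculum OD600=0.02 after raffinose pregrowth to mid-log. Read-out BacTiter-Glo luminescence at 24 hr, 30 deg C; inhibition of toxicity seen as signal increase.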
FUS suppressor: qHTS for Suppressors of FUS Proteinopathy: Primary screen using FUS-linked yeast assay. S. cerevisiae FUS-expressing, growth rescue, OD600, 24 h. Potency, µM (top dose mostly 76.6 µM), actives largely listed as activators. hit rate 0.24% among 390,000; further: nearly all actives have a fitted effect of over 55% in size
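Absorbance at 600 nm, taken 24hr after compound addition, measured rescue of FUS-yeast growth at 30C. Induction used 2% galactose with seeding at OD 0.005. Controls: CP55940 from 92uM final, DMSO only.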
Mito fusion act: qHTS Assay for Small Molecule Inhibitors of Mitochondrial Division or Activators of Mitochondrial Fusion; S. cerevisiae fusion-defective mutant growth rescue, CellTiterGlo 48 h; Potency, µM (series often up to 46.1 µM), most hits filed as activators; hit rate 0.23% among 320,000; further: nearly all actives have a fitted effect of over 45% in size
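Compounds are tested for their ability to restore growth of mitochondrial fusion-defective yeast strains at non-permissive 37C in YPEG medium over 48 hours. Viability is quantified by luciferase luminescence.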
ERG Ets-DNA blk: qHTS for Small Molecule Inhibitors of the ERG Ets/DNA interaction; Potency, µM (doses to about 76.9 µM), hits mostly inhibitors; Transcriptional regulator ERG (Homo sapiens), P11308; AID 624246, 2012; fluorescence polarization, His-ERG Ets domain / labelled DNA; hit rate 0.028% among 370,000; active means well fitted inhibition curve with a large enough effect in the polarisation, with a control signal flat; inconclusive means small, poorly fitted or top-dose-only effect, or effect the other way, or a change in a side signal; inactive means no such curve, though single readings can be large or run the other way; the % refers to the polarisation;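 further: polarization taken with two DNA probes labelled with fluorescein and Texas red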
Target sequence (P11308 whole entry, looked up, the tested form may be a part): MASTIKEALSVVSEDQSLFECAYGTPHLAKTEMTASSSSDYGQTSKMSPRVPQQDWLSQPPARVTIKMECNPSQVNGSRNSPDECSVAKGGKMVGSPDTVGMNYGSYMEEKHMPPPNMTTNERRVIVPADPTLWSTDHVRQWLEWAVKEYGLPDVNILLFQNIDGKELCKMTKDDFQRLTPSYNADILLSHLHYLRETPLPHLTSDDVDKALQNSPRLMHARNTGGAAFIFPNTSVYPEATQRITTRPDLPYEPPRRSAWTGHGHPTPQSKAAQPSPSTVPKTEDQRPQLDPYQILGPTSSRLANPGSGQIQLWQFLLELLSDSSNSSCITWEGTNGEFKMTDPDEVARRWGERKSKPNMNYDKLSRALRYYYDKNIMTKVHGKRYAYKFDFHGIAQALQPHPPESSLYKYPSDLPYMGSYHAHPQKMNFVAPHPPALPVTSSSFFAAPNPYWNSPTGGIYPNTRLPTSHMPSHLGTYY
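His-tagged ERG Ets domain (1 uM in the protein solution; 300mM KCl, 50mM Tris-HCl, 1mM EDTA, 1mM DTT, pH 7.5) received compound, then a probe mix of 5 nM fluorescein-DNA and 100nM Texas-615-DNA. Fluorescence polarization was read for both dyes.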
aSyn yeast inh: qHTS of alpha-syn Inhibitors. Yeast expressing alpha-synuclein, growth rescue, BacTiter-Glo, 24 h. Potency, µM (highest dose often 46.1 µM), hits mostly activators. hit rate 0.14% among 370,000. AID 652106, 2013; further: nearly all actives have a fitted effect of over 65% in size
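Readout is rescue of growth in alpha-synuclein-expressing yeast, so inhibitors of toxicity appear as activators. Growth after 24 hr at 30 deg C in galactose medium is quantified by luminescence.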
Abeta rescue: qHTS for compounds that reverse cellular toxicity of Amyloid beta (A-beta) peptide in yeast: Primary Screen; hit rate 0.063% among 410,000; Potency, µM (highest dose often 46.1 µM), most hits filed as activators; yeast expressing A-beta42, growth rescue, OD600, 48 h; response scale: 0% DMSO, 100% iron-clioquinol control; AID 1347071, 2019; further: nearly all actives have a fitted effect of over 55% in size
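Yeast growth medium received pinned compounds, then yeast cells expressing toxic A-beta were added; plates incubated at 30 C for 48 hr. Growth read as absorbance at 600 nm, normalized to DMSO and equimolar FeCl3 plus clioquinol controls.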
A number is an active result; . = inactive; ? = inconclusive; / = not tested or not shown; ! = not confirmed by another sample; [ ] = dose if it differs, or a comment. Only some compounds are listed: those with a hit (about 2.2% of all), similar ones and a draw of the others. Unless noted, the call rests on the fitted dose curve; in most records, active means well fitted curve in the direction sought with a large enough effect; inconclusive means small, poorly fitted or top-dose-only effect, or another doubt; inactive means no such curve, though single readings can be large; an effect the other way counts as inactive or inconclusive.

SMILES	TDP43 rescue	FUS suppressor	Mito fusion act	ERG Ets-DNA blk	aSyn yeast inh	Abeta rescue
CCN1CCSc2ccc(C(=O)NCc3ccccc3Br)cc21	.	.	.	.	.	.
C=CCc1ccccc1OCC(O)CN1C(=O)c2ccccc2C1=O (centres undefined)	11.2µM	.	.	.	.	.
CC(C)C#Cc1cnc2c(c1)C(=O)N([C@@H](C)CO)C[C@@H](C)[C@H](CN(C)Cc1cccc(F)c1)O2	.	.	/	/	.	.
CCn1c(SCC(=O)Nc2nc(-c3ccc(C)cc3)cs2)nnc1-c1ccccc1	.	.	.	.	.	.
CC1(C)N=C(SCC(=O)Nc2ccc(Cl)cc2)C(c2ccc(Cl)cc2)=N1	35µM	.	.	.	.	.
O=C(Nc1nnc(-c2ccco2)s1)C1CCCCC1	.	.	.	.	.	.
CN(C)CCOC1c2ccccc2C=Cc2ccccc21	?	.	/	.	?	.
Cc1nc2ccccc2nc1OCc1cccc(Cl)c1	12.6µM	.	.	.	.	.
CN(C)CCOC1c2ccccc2CCc2ccc3ccccc3c21 (centres undefined)	15.8µM	.	/	.	?	.
Cc1ccc(-c2cc(C(=O)N3CCN(c4ccc(O)cc4)CC3)c3ccccc3n2)cc1	16µM	?	/	.	.	.
COc1ccc(-c2cc3nc(C)c(CCC(=O)NCCc4ccc(Cl)cc4)c(C)n3n2)c(OC)c1	.	.	/	.	/	.
COc1ccc(-c2cc(C(=O)N3CCN(c4ncccn4)CC3)c3ccccc3n2)cc1	13µM	.	.	.	.	.
CC1CCCC(C)N1C(=O)CSc1nnc(C2CCCCC2)o1 (centres undefined)	.	.	6.31µM	.	.	.
COC(=O)C(Cc1cnc(Cl)s1)(C(=O)OC)c1ccc([N+](=O)[O-])cc1[N+](=O)[O-]	.	.	.	.	.	.
CCOC(=O)CSc1nc(N)c(C(=O)Nc2ccc(N(C)C)cc2)s1	.	32µM	.	.	.	.
Cc1cccc(C)c1-n1ncc(C(=O)NCc2ccc3c(c2)OCO3)c1C1CCN(C(=O)OC(C)(C)C)CC1	.	.	/	.	/	.
O=C(Nc1nc2ccsc2c(=O)s1)C1CCC1	10µM	.	.	.	.	.
CCOc1ccc(NC(=O)c2cc(-c3ccc(Cl)cc3)nc3ccccc23)cc1	/	.	/	/	/	/
Cc1ccc(Cc2nc3ccccc3nc2SCC(=O)NCCC(C)C)cc1	?	.	/	.	/	.
CC(=O)C1=CCC(c2ccc(Cl)cc2)N(S(=O)(=O)c2ccc(C)cc2)C1 (centres undefined)	35µM!	?	/	/	?	.
CC(C(=O)O)(C1CCCCC1)C1(O)CCCCC1 (centres undefined)	?	.	/	/	.	.
O=C(NCc1ccc(C(=O)N2CCOCC2)cc1)c1cccc(Br)c1	/	.	/	/	/	/
Clc1cccc(Cc2c(-c3ccccc3)nc3ccc(Cl)cn23)c1	32µM	.	/	/	.	.
CCCCOc1cccc(C2(C(=O)O)CCCC2)c1	20µM	.	.	.	.	.[9.22 µM]
O=C(CCn1c(=O)oc2ccccc21)N(Cc1ccccc1)c1ccccc1	22.4µM	.	.	.	.	.
Cc1ccc(CN(C#N)c2nc(C)cc(C)n2)cc1	35.5µM	.	.	.	.	.
Cc1c(NC(=O)/C(C#N)=C/c2ccc(-c3ccc(Cl)cc3)o2)c(=O)n(-c2ccccc2)n1C	31.6µM	?	.	.	.	.
O=C(Nc1ccc(C(=O)N2CCOCC2)cc1)C1CCC1	.	.	/	.	.	.
CCc1cc(Cn2nc(-c3ccccc3)cc2C(=O)NCc2cccs2)on1	.	.	13µM	.	.	.
COc1ccc(CCNC(=O)c2cc(Nc3cc(C)cc(C)c3)nc3ccccc23)cc1OC	.	?	/	.	/	.
